Reference: PubChem BioAssay AID1159580 (chemical genetic matrix, 2015)
Where “and” joins values, the source holds several entries; their conditions need not be identical. Equal entries are not always repeated. About 2,000 (36%) of roughly 5,500 compounds were called active. Roughly 18% stayed inconclusive and do not appear here. No stated cut-off is given here; in the data, active means normalized growth mostly below about 0.91 (no sharp cut-off); inconclusive means no clear call, values can overlap the other calls; inactive means mostly above about 0.92. The list shows a part of the results.

Test: chemical genetic growth profiling, strain panel (AID 1159580);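 further: tested at 20 µM; growth read once vehicle control cultures reached saturation at 30 °C; 1 = growth at the plate median or of vehicle wells; lower values mean less growth of the strain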
Conditions: S. cerevisiae deletion strains, growth OD

Measured: normalized growth

CCCCCC(=O)O[C@]1(C(C)=O)CCC2C3CCC4=CC(=O)CC[C@]4(C)C3CC[C@@]21C (some centres undefined)
inactive: locus YAL013W, strain DEP1, hits give low values 1.02 | locus YAL021C, strain ccr4, hits give low values 1 | locus YAL026C, strain drs2, hits give low values 1.03 | locus YAL030W, strain snc1, hits give low values 1 | locus YBL061C, strain skt5, hits give low values 1 | locus YBR009C, strain hhf1, hits give low values 1.01 | locus YBR021W, strain FUR4, hits give low values 0.948 | locus YBR023C, strain chs3, hits give low values 0.985 | locus YBR171W, strain sec66, hits give low values 0.993 | locus YBR229C, strain ROT2, hits give low values 1.01 | locus YBR231C, strain swc5, hits give low values 0.991 | locus YBR279W, strain paf1, hits give low values 1 | locus YCL011C, strain gbp2, hits give low values 1.01 | locus YCL016C, strain dcc1, hits give low values 1 | locus YCL029C, strain bik1, hits give low values 1.01 | locus YCL061C, strain MRC1, hits give low values 0.971 | locus YCL069W, strain vba3, hits give low values 1.01 | locus YCR088W, strain abp1, hits give low values 0.995 | locus YDL005C, strain med2, hits give low values 0.996 | locus YDL035C, strain GPR1, hits give low values 1.02 | locus YDL040C, strain nat1, hits give low values 1.01 | locus YDL074C, strain BRE1, hits give low values 1.01 | locus YDL101C, strain DUN1, hits give low values 1.01 | locus YDL134C, strain PPH21, hits give low values 1.01 | locus YDL185W, strain tfp1, hits give low values 1.02 | locus YDL192W, strain arf1, hits give low values 1.01 | locus YDR001C, strain nth1, hits give low values 1.01 | locus YDR069C, strain doa4, hits give low values 0.995 | locus YDR101C, strain arx1, hits give low values 1.01 | locus YDR137W, strain rgp1, hits give low values 1.01 | locus YDR150W, strain NUM1, hits give low values 1.02 | locus YDR159W, strain sac3, hits give low values 0.976 | locus YDR162C, strain NBP2, hits give low values 0.996 | locus YDR195W, strain ref2 1.02 | locus YDR297W, strain sur2, hits give low values 1 | locus YDR318W, strain mcm21, hits give low values 1 | locus YDR334W, strain swr1, hits give low values 0.999 | locus YDR335W, strain msn5, hits give low values 1.01 | locus YDR388W, hits give low values 1.01 | locus YDR392W, strain spt3, hits give low values 0.91 | locus YDR502C, strain sam2, hits give low values 1.01 | locus YEL003W, strain gim4, hits give low values 1.02 | locus YEL037C, strain rad23, hits give low values 1 | locus YEL061C, strain CIN8 (second series), hits give low values 1 | locus YEL061C, strain CIN8, hits give low values 1 | locus YER015W, strain faa2, hits give low values 0.997 | locus YER016W, strain bim1, hits give low values 0.988 | locus YER110C, hits give low values 1.02 | locus YER111C, strain swi4, hits give low values 0.991 | locus YER155C, strain BEM2 (second series), hits give low values 1.01 | locus YER155C, strain BEM2, hits give low values 1.01 | locus YER167W, strain BCK2, hits give low values 1.01 | locus YFR010W, strain ubp6, hits give low values 1.02 | locus YGL078C, strain dbp3, hits give low values 1.01 | locus YGL086W, strain mad1, hits give low values 1.01 | locus YGL167C, strain pmr1, hits give low values 0.989 | locus YGL173C, strain kem1, hits give low values 1.01 | locus YGL227W, strain vid30, hits give low values 1 | locus YGL240W, strain doc1, hits give low values 0.976 | locus YGL248W, strain PDE1, hits give low values 1.01 | locus YGL253W, strain hxk2, hits give low values 1.01 | locus YGR135W, strain pre9, hits give low values 1.01 | locus YGR252W, strain gcn5, hits give low values 0.974 | locus YHR013C, strain ard1, hits give low values 1.01 | locus YHR027C, strain rpn1, hits give low values 0.999 | locus YHR030C, strain SLT2, hits give low values 1.03 and 0.978 | locus YHR079C, strain IRE1 (second series), hits give low values 1.01 | locus YHR079C, strain IRE1, hits give low values 0.976 | locus YHR094C, strain hxt1, hits give low values 1 | locus YHR129C, strain ARP1, hits give low values 1.01 | locus YHR142W, strain chs7, hits give low values 1.02 | locus YHR200W, strain rpn10, hits give low values 1.01 | locus YIL066C, strain RNR3, hits give low values 1.02 | locus YIL073C, strain SPO22, hits give low values 1.04 | locus YIL125W, strain kgd1, hits give low values 1.01 | locus YIR030C, strain dcg1, hits give low values 1.01 | locus YJL092W, strain hpr5, hits give low values 1.01 | locus YJL095W, strain BCK1 (second series), hits give low values 1 | locus YJL095W, strain BCK1, hits give low values 1.02 and 0.987 | locus YJL115W, strain asf1, hits give low values 1 | locus YJL129C, strain trk1, hits give low values 0.946 | locus YJL134W, strain LCB3, hits give low values 0.98 | locus YJL154C, strain vps35, hits give low values 1.02 | locus YJL164C, strain tpk1, hits give low values 1.01 | locus YJL166W, strain qcr8, hits give low values 1 | locus YJL168C, strain set2, hits give low values 1.01 | locus YJL187C, strain SWE1 (second series), hits give low values 1.01 | locus YJL187C, strain SWE1, hits give low values 0.997 | locus YJR043C, strain POL32, hits give low values 1.01
